# Source: PubChem BioAssay (Tox21)
# Values without a mark were called inactive. Inconclusive results are not listed. A call without a number means that no potency is given here. Active and inactive are the calls of the source. Unless noted, calls follow the shape of the dose curve; as a rule, active = well fitted curve in the direction sought with a large enough effect in the repeat runs; inconclusive = weak or mixed curves; inactive = no such curve, though single readings can be large; an effect the other way counts as inactive or inconclusive.
# Legend:
# [1] = A CellTox Green Cytotoxicity Assay to monitor cytotoxicity in HepG2 cells - 8 hour (AID 1224890); also: nearly all actives have a fitted effect of over 45% in size
# Summary of the method: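 Cells and non-lytic dye reagent are dispensed together (600 HepG2 cells/well) and incubated 5 h before DMSO compound transfer. Kinetic fluorescence is then recorded in the same wells during 40 h at 37 C.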
# [2] = qHTS assay to identify small molecule antagonists of the estrogen receptor alpha (ER-alpha) signaling pathway using the BG1 cell line in the presence of 0.1 nM 17-beta-estradiol - cell viability counter screen (AID 1259241); also: nearly all actives have a fitted effect of over 40% in size
# Summary of the method: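 VM7Luc4E2 cells (endogenous full-length ER-alpha, 4xERE-luciferase), cultured 5 days in charcoal-stripped serum, exposed to compounds with 0.1 nM 17beta-estradiol (final) for 22 hr at 37C. Viability read in same wells as live-cell protease fluorescence after 30 min.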
# [3] = qHTS assay to identify small molecule antagonists of the androgen receptor (AR) signaling pathway using the MDA cell line in the presence of 0.5 nM R1881 - cell viability counter screen (AID 1259242); also: nearly all actives have a fitted effect of over 45% in size; also: potency is read from the fitted curve at half-maximal effect
# Summary of the method: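 Steps: plate MDA-kb2 cells, rest 5 hr at 37C without CO2; pin in compounds in DMSO; add R1881 to 0.5 nM final; incubate 16 hr; add CellTiter-Fluor, 30 min; read fluorescence.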
# [4] = qHTS assay to identify small molecule HDAC inhibitors (AID 1259364); also: potency is read from the fitted curve at half-maximal effect;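 also: wild-type HCT-116 cells with endogenous class I/II HDAC activity; nearly all actives have a fitted effect of over 45% in size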; as to activity change, negative = inhibition: top concentration of the series differs between compounds
# Summary of the method: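 Cells (HCT-116, wild type) are seeded at 1,500 per well, incubated overnight, treated with compound in DMSO for 2 hr, then developed with HDAC-Glo I/II reagent for 30 min at room temperature.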
# [5] = qHTS assay to identify small molecule HDAC inhibitors - cell viability counter screen (AID 1259365); also: series mostly up to about 92 µM; nearly all actives have a fitted effect of over 50% in size
# Summary of the method: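 Wild-type HCT-116 cells, 1,500/well, cultured overnight, then compound-treated 2 h at 37 C. Viability measured as ATP luminescence with CellTiter-Glo after 30 min at room temperature.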
# [6] = qHTS assay to identify small molecule agonists of the sonic hedgehog signaling (Shh) pathway - cell viability counter screen (AID 1259366); also: nearly all actives have a fitted effect of over 50% in size
# Summary of the method: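 NIH/3T3-derived Gli1-Luc reporter cells, 2,000 per well, received compound after 4 h and were treated about 23 h at 37C. Viability measured in the same wells by CellTiter-Fluor fluorescence after 1 h.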
# [7] = biological target: Estrogen receptor (Homo sapiens) (UniProt P03372); assay: qHTS assay to identify small molecule antagonists of the estrogen receptor alpha (ER-alpha) signaling pathway using the BG1 cell line in the presence of 0.1 nM 17-beta-estradiol (AID 1259244); also: nearly all actives have a fitted effect of over 50% in size; also: potency is read from the fitted curve at half-maximal effect
# Chain of Estrogen receptor (Homo sapiens) (P03372 whole entry, looked up): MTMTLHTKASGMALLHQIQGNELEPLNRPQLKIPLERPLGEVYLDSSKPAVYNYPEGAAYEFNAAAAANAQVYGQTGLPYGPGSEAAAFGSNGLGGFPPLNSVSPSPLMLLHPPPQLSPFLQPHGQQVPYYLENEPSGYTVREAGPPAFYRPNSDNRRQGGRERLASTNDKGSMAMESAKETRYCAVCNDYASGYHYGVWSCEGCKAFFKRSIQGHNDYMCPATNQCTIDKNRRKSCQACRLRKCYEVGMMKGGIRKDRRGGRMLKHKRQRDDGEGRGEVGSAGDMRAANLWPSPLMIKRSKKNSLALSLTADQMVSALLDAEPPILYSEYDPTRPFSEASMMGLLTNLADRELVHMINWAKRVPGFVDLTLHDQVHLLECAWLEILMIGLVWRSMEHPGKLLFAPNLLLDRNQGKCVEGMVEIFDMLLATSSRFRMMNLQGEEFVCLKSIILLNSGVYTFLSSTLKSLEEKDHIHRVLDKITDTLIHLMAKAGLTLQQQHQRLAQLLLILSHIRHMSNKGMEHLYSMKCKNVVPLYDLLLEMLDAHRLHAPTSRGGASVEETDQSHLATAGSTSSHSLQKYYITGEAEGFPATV
# Summary of the method: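 Antagonist mode: compounds in DMSO are pinned onto VM7Luc4E2 reporter cells, 0.1 nM final 17beta-estradiol is added, and after 22 h at 37C luciferase luminescence is measured with ONE-Glo.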
# [8] = qHTS assay to identify small molecule antagonists of the sonic hedgehog signaling (Shh) pathway - cell viability counter screen (AID 1259367); also: nearly all actives have a fitted effect of over 55% in size
# Summary of the method: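 Tox21 library chemicals were tested on a Gli1-Luc NIH/3T3 clone (2,000 cells/well) stimulated by conditioned medium; viability was quantified as fluorescence from CellTiter-Fluor reagent added at 23 hr.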
# [9] = qHTS assay to identify small molecule phospholipidosis (PLD) inducers (AID 1259344; active = well fitted curve in the direction sought with a large enough effect; an effect the other way counts as inactive or inconclusive)
# Summary of the method: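 Image-based: LipidTOX Red pit count/intensity per well and per cell; HepG2, 24 h compound at 37 C, PFA fixation, Hoechst counterstain.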
smiles,measurement,setting,value
CCCCCCCC/C=C\CCCCCCCC(=O)OC(CO)CO,Potency,[1],inactive
same,Potency,[2],inactive
same,Potency,[3],inactive
same,Potency,[4],inactive
same,Potency,[5],inactive
same,Potency,[6],inactive
C=CCCCCCCCCCCCCCCCC,cytotoxicity increase,[1],-16.6% [at 6.97 µM]
same,"activity change, negative = cytotoxicity",[2],0.274% [at 8.39 µM]
same,"viability change, negative = cytotoxic",[3],2.55% [at 8.39 µM]
same,"activity change, negative = inhibition",[7],11.9% [at 8.39 µM]
same,"activity change, negative = cytotoxicity",[5],-1.22% [at 8.39 µM]
same,"viability change, negative = cytotoxic",[6],4.48% [at 8.39 µM]
same,"viability change, negative = cytotoxic",[8],0.663% [at 8.39 µM]
O=S(=O)(c1ccccc1)c1ccc(Cl)cc1,Potency,[1],inactive
same,Potency,[2],inactive
same,Potency,[3],inactive
same,Potency,[4],inactive
same,Potency,[5],inactive
same,Potency,[6],inactive
same,Potency,[8],inactive
CC1CC(O)CC(C)(C)C1 (centres undefined),Potency,[1],inactive
same,Potency,[2],inactive
same,Potency,[3],inactive
same,outcome,[9],inactive
same,Potency,[4],inactive
same,Potency,[5],inactive
same,Potency,[6],inactive
same,Potency,[8],inactive
CCC(=O)Oc1ccc(/C(CC)=C(\CC)c2ccc(OC(=O)CC)cc2)cc1,Potency,[1],inactive
same,Potency,[2],inactive
same,Potency,[3],inactive
same,Potency,[4],inactive
same,Potency,[5],inactive
same,Potency,[6],inactive
O=C(O)c1ccccc1NCCc1ccccc1,Potency,[1],inactive
same,Potency,[2],inactive
same,Potency,[3],inactive
same,Potency,[7],inactive
same,Potency,[5],inactive
same,Potency,[6],inactive
CCCCC(CC)COC(=O)COc1ccc(Cl)cc1C (centres undefined),Potency,[1],inactive
same,Potency,[2],inactive
same,Potency,[3],inactive
same,Potency,[7],inactive
same,Potency,[5],inactive
same,Potency,[6],inactive
same,Potency,[8],inactive
CN1Cc2cc(C(=O)N3CCC(C4CCNCC4)CC3)ccc2N[C@@H](CC(=O)O)C1=O,Potency,[1],inactive
same,Potency,[2],inactive
same,Potency,[3],inactive
same,Potency,[7],inactive
same,Potency,[5],inactive
same,Potency,[6],inactive
same,Potency,[8],inactive
CCCCC/C(=C\c1ccccc1)CO,Potency,[1],inactive
same,Potency,[2],inactive
same,Potency,[3],inactive
same,Potency,[4],inactive
same,Potency,[5],inactive
same,Potency,[6],inactive
COCCOC(=O)C1=C(C)NC(C)=C(C(=O)OC/C=C/c2ccccc2)C1c1cccc([N+](=O)[O-])c1 (centres undefined),Potency,[1],inactive
same,Potency,[2],inactive
same,Potency,[3],inactive
same,outcome,[9],inactive
same,Potency,[5],inactive
same,Potency,[8],inactive
NC(=O)Nc1ccc(Cl)c(Cl)c1,Potency,[1],inactive
same,Potency,[2],inactive
same,Potency,[3],inactive
same,Potency,[4],inactive
same,Potency,[5],inactive
same,Potency,[6],inactive
Cc1ccc(/C=N/n2c(-c3ccccc3)csc2=S)cc1,Potency,[1],inactive
same,Potency,[2],inactive
same,Potency,[3],inactive
same,outcome,[9],inactive
same,Potency,[4],inactive
same,Potency,[6],inactive
same,Potency,[8],inactive
Fc1c(F)c(F)c(Br)c(F)c1F,Potency,[1],inactive
same,Potency,[2],inactive
same,Potency,[3],inactive
same,Potency,[4],inactive
same,Potency,[5],inactive
same,Potency,[6],inactive
C1COCO1,Potency,[1],inactive
same,Potency,[2],inactive
same,Potency,[3],inactive
same,Potency,[7],inactive
same,Potency,[5],inactive
same,Potency,[6],inactive
Cc1oc(C)c(C(=O)Nc2ccccc2)c1C,Potency,[1],inactive
same,Potency,[2],inactive
same,Potency,[3],inactive
same,Potency,[7],24.3 µM (active)
same,Potency,[5],inactive
same,Potency,[6],inactive
same,Potency,[8],inactive
Cc1ccccc1N1C(=O)c2cc(S(N)(=O)=O)c(Cl)cc2NC1C (centres undefined),Potency,[1],inactive
same,Potency,[2],inactive
same,Potency,[3],inactive
same,outcome,[9],inactive
same,Potency,[4],inactive
same,Potency,[5],inactive
same,Potency,[6],inactive
same,Potency,[8],inactive
N#C/C(=C1/SC[C@@H](c2ccc(Cl)cc2Cl)S1)n1ccnc1,Potency,[1],inactive
same,Potency,[2],inactive
same,Potency,[3],inactive
same,outcome,[9],inactive
same,Potency,[5],inactive
same,Potency,[6],inactive
same,Potency,[8],inactive
CC1=C(/C=C/C(C)=C\C=C\C(C)=C\C(=O)O)C(C)(C)CCC1,Potency,[1],inactive
same,Potency,[2],inactive
same,Potency,[3],inactive
same,Potency,[4],inactive
same,Potency,[5],inactive
COC(=O)Nc1nc2ccc(C(=O)c3cccs3)cc2[nH]1,Potency,[1],inactive
same,Potency,[2],inactive
same,Potency,[3],inactive
same,outcome,[9],inactive
same,Potency,[4],11.9 µM (active)
same,Potency,[5],inactive
same,Potency,[6],inactive
CCCCCCCC/C=C\CCCCCCCC(=O)OC,Potency,[1],inactive
same,Potency,[2],inactive
same,Potency,[3],inactive
same,Potency,[4],inactive
same,Potency,[5],inactive
same,Potency,[6],inactive
same,Potency,[8],inactive
OCCSc1ccccc1,Potency,[1],inactive
same,Potency,[2],inactive
same,Potency,[3],inactive
same,Potency,[7],inactive
same,Potency,[4],inactive
same,Potency,[6],inactive
same,Potency,[8],inactive
O=C(Nc1ccc([N+](=O)[O-])cc1)Nc1ccc([N+](=O)[O-])cc1,Potency,[1],inactive
same,Potency,[2],inactive
same,Potency,[3],inactive
same,outcome,[9],inactive
same,Potency,[4],inactive
same,Potency,[5],inactive
same,Potency,[8],inactive
CCOC(=O)c1ccccc1C,Potency,[1],inactive
same,Potency,[2],inactive
same,Potency,[3],inactive
same,Potency,[7],inactive
same,Potency,[5],inactive
same,Potency,[6],inactive
O=C(CCCCCCCCC#CI)Oc1ccccc1,Potency,[1],inactive
same,Potency,[2],inactive
same,Potency,[3],inactive
same,PLD induction,[9],8.17% [at 7.66 µM]
same,Potency,[4],inactive
same,Potency,[5],inactive
same,Potency,[6],inactive
same,Potency,[8],inactive
NCC1CCCC(CN)C1 (centres undefined),Potency,[1],inactive
same,Potency,[2],inactive
same,Potency,[3],inactive
same,Potency,[4],inactive
same,Potency,[5],inactive
same,Potency,[6],inactive
same,Potency,[8],inactive
N#C/C(=C1\SCC(c2ccccc2Cl)S1)n1ccnc1 (centres undefined),Potency,[1],inactive
same,Potency,[2],inactive
same,Potency,[3],inactive
same,outcome,[9],inactive
same,Potency,[5],inactive
same,Potency,[6],inactive
same,Potency,[8],inactive
Nc1nccs1,Potency,[1],inactive
same,Potency,[2],inactive
same,Potency,[3],inactive
same,outcome,[9],inactive
same,Potency,[4],inactive
same,Potency,[6],inactive
same,Potency,[8],inactive
CC[C@@H]([C@H](C)O)n1ncn(-c2ccc(N3CCN(c4ccc(OC[C@@H]5CO[C@@](Cn6cncn6)(c6ccc(F)cc6F)C5)cc4)CC3)cc2)c1=O,Potency,[1],inactive
same,Potency,[2],inactive
same,Potency,[3],26.6 µM (active)
same,outcome,[9],inactive
same,Potency,[4],inactive
same,Potency,[5],inactive
same,Potency,[6],inactive
same,Potency,[8],inactive
Nc1ccc(C(=O)OCCCOC(=O)c2ccc(N)cc2)cc1,Potency,[1],inactive
same,Potency,[2],inactive
same,Potency,[3],inactive
same,Potency,[4],inactive
same,Potency,[5],inactive
same,Potency,[6],inactive
same,Potency,[8],inactive
CCCCCCCCCCOS(=O)(=O)O,Potency,[1],inactive
same,Potency,[2],inactive
same,Potency,[3],inactive
same,Potency,[7],inactive
same,Potency,[5],inactive
same,Potency,[6],inactive
same,Potency,[8],inactive
CNC(=O)N(c1ccccc1)c1ccccc1,Potency,[1],inactive
same,Potency,[2],inactive
same,Potency,[3],inactive
same,Potency,[7],inactive
same,Potency,[6],inactive
same,Potency,[8],inactive
Cc1cc(OI)c(C(C)C)cc1-c1cc(C(C)C)c(OI)cc1C,Potency,[1],inactive
same,Potency,[2],inactive
same,Potency,[3],inactive
same,outcome,[9],inactive
same,Potency,[4],inactive
same,Potency,[6],inactive
same,Potency,[8],inactive
CC(=O)[C@H]1CC[C@H]2[C@@H]3C[C@H](C)C4=CC(=O)CC[C@]4(C)[C@H]3[C@@H](O)C[C@]12C,Potency,[1],inactive
same,Potency,[2],inactive
same,Potency,[3],inactive
same,outcome,[9],inactive
same,Potency,[4],inactive
same,Potency,[5],inactive
same,Potency,[6],inactive
same,Potency,[8],inactive
Cc1nc2ccccn2c(=O)c1CCN1CCC(C(=O)c2ccc(F)cc2)CC1,Potency,[1],inactive
same,Potency,[2],inactive
same,Potency,[3],inactive
same,outcome,[9],inactive
same,Potency,[5],inactive
same,Potency,[6],inactive
C/C(=N/NC(=O)c1ccncc1)C(=O)O,Potency,[1],inactive
same,Potency,[2],inactive
same,Potency,[3],inactive
same,Potency,[7],inactive
same,Potency,[5],inactive
same,Potency,[6],inactive
same,Potency,[8],inactive
CCOC(=O)c1ccccc1OC,Potency,[1],inactive
same,Potency,[2],inactive
same,Potency,[3],inactive
same,Potency,[4],inactive
same,Potency,[5],inactive
same,Potency,[6],inactive
same,Potency,[8],inactive
CC1=NN(c2ccc(C(=O)O)cc2)C(=O)C1,Potency,[1],inactive
same,Potency,[2],inactive
same,Potency,[3],inactive
same,Potency,[4],inactive
same,Potency,[5],inactive
same,Potency,[6],inactive
same,Potency,[8],inactive
C[N+]1(C)CCC(=C(c2ccccc2)c2ccccc2)CC1,Potency,[1],inactive
same,Potency,[2],inactive
same,Potency,[3],inactive
same,outcome,[9],inactive
same,Potency,[4],inactive
same,Potency,[5],inactive
same,Potency,[6],inactive
same,Potency,[8],inactive
Nc1nc(Cl)nc2c1ncn2[C@@H]1O[C@H](CO)[C@@H](O)[C@@H]1F,Potency,[1],inactive
same,Potency,[2],inactive
same,Potency,[3],inactive
same,outcome,[9],inactive
same,Potency,[4],inactive
same,Potency,[5],inactive
same,Potency,[6],inactive
same,Potency,[8],inactive
CC1(C)C(=O)N(Br)C(=O)N1Cl,Potency,[1],inactive
same,Potency,[2],inactive
same,Potency,[3],inactive
same,Potency,[4],inactive
same,Potency,[5],inactive
same,Potency,[6],inactive
same,Potency,[8],inactive
